Source: PubChem
HCMV inh: blocks human cytomegalovirus replication; hit rate 4.5% among 410,000; HFF cells, HCMV-luciferase reporter, 72 h; hits give low values; AID 1259415; activity change, negative = inhibition, % at 57.5 µM; in the data active = activity change below about -60%; inconclusive = no clear call, values can overlap the other calls; inactive = above about -39%
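Two compound doses tested in HFFs infected with HCMV-luciferase, MOI 1 PFU/cell, 72 h at 37C. Lysate luminescence read with OneGlo; data normalized against buffer-only and 10uM Salinomycin inhibitor controls.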
Giardia FBPA inh: inhibitors of Giardia lamblia fructose-1,6-bisphosphate aldolase; A8B2U2; purified Giardia FBPA; Potency, µM (titrated, usually from 59.6 µM), usual class: inhibitors; hit rate 0.71% among 290,000; note: nearly all actives have a fitted effect of over 55% in size
Target sequence (A8B2U2 whole entry, looked up): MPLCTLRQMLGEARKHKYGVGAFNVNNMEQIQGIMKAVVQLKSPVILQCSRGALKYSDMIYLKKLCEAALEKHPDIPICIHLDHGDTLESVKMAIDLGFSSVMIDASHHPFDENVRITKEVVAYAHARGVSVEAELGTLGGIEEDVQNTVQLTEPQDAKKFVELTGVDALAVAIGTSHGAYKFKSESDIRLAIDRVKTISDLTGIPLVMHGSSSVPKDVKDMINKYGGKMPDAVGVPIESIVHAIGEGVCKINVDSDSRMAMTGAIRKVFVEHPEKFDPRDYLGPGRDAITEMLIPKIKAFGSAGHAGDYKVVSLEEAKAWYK
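40 nM FBPA preincubated 10 min at RT with compound (up to 57.5 uM final), then substrate plus GAPDH/TPI/NAD/arsenate coupling and diaphorase/resazurin added. Fluorescence read after 20 min at RT, 525/598 nm.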
FMDV inh: foot and mouth disease virus antiviral activity. hit rate 1.2% among 410,000. FMDV antiviral cell-based qHTS. Potency, µM (doses to about 57.9 µM), hits mostly inhibitors; calls by dose curve; tested in HEK293T cells; note: read-out not given here; nearly all actives have a fitted effect of over 45% in size
TbPYK inhibitor: blocks Trypanosoma brucei pyruvate kinase; hit rate 0.12% among 410,000; Q57TT1; Potency, µM (top dose mostly 76.8 µM), most hits filed as inhibitors; TbPYK enzyme, Kinase-Glo Plus ATP luminescence, 45 min; note: nearly all actives have a fitted effect of over 50% in size
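Luminescence from Kinase-Glo Plus, added after a 45-minute room-temperature reaction, served as the end-point read-out. The enzyme and substrate were preincubated with compound before ADP (130 uM final) initiated turnover. Concentration-effect curves came from normalized qHTS data.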
RE007 growth inh: less growth of the S. pombe RE007 Vpr strain; S. pombe RE007 Vpr strain, BacTiter-Glo ATP luminescence, 24 h; Potency, µM (doses to about 92.2 µM), usual class: inhibitors; hit rate 0.21% among 360,000; AID 651644; active = well fitted falling curve with a large enough effect; inconclusive = small, poorly fitted or top-dose-only effect; inactive = no such curve, though single readings can be large or run the other way; note: nearly all actives have a fitted effect of over 50% in size
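Fission yeast RE007 carrying one integrated HIV-1 vpr copy, seeded at OD 0.01 in PMG+AL medium with 23 nL pinned compound. Grown 24 h at 30 degrees; viability read by BacTiter-Glo luminescence after 5 min.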
Sm TGR block: blocks Schistosoma mansoni thioredoxin glutathione reductase | Q962Y6 | purified TGR, DTNB reduction, TNB absorbance 405 nm | Potency, µM (series often up to 114 µM), actives largely listed as inhibitors | hit rate 3% among 360,000 | AID 485364; note: nearly all actives have a fitted effect of over 60% in size
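TGR 20 nM + NADPH 100 uM (dispensed conc.), cpd preinc 15 min RT; start with NADPH (500 uM addition) then DTNB (15 mM addition). Kinetic TNB absorbance, 405 nm filter. Four-parameter Hill fit across titration.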
Of the large screens only hits and unclear results are named; the others gave an inactive call. Only some compounds are listed: those with a hit (about 7.7% of all), similar ones and a draw of the others. Unless noted, calls come from the whole dose curve; as a rule, active = well fitted curve in the direction sought with a large enough effect; inconclusive = small, poorly fitted or top-dose-only effect, or another doubt; inactive = no such curve, though single readings can be large; an effect the other way counts as inactive or inconclusive.

CCOc1cc(/C=C(\C#N)C(N)=O)ccc1OS(=O)(=O)c1ccccc1	HCMV inh inconclusive (no result: RE007 growth inh)
COc1ccc(NC(=O)c2cccc3c2C(=O)c2ccc(-c4ccc(F)cc4OCc4ccccc4)cc2S3(=O)=O)cc1	HCMV inh -64.3 (no result: Giardia FBPA inh, Sm TGR block)
c1ccc(-n2ncc3c(NCCN4CCOCC4)ncnc32)cc1	none
Cc1sc2nc(SCC(=O)NCc3ccco3)n(CCc3ccccc3)c(=O)c2c1C	HCMV inh -67.8
COc1ccc2c(c1)[nH]c1c(N3CCN(Cc4ccc5c(c4)OCO5)CC3)ncnc12	FMDV inh 6.31µM
CCNc1nc(-c2sc(NC(=O)C(C)(C)C)nc2C)c(-n2cc(-c3ccccc3)nn2)s1	HCMV inh -70.4, FMDV inh inconclusive (no result: Giardia FBPA inh, Sm TGR block)
Cc1noc(C)c1C(=O)NCc1ccco1	none
Cc1cccc(C(=O)NCc2ccco2)c1	Sm TGR block 44.7µM
CN(C)c1ccc(/C=C(\C#N)C(=O)c2ccccc2)cc1	HCMV inh -63
O=C(CSc1ccccn1)N1CCN(c2ccccc2)CC1	none
C=C1C(=O)O[C@H]2[C@H]1[C@H](OC(=O)/C(C)=C\C)C[C@]1(CO1)[C@@H]1[C@H](OC(C)=O)C=C(C)[C@]21O	none (no result: Giardia FBPA inh, Sm TGR block)
CC(C)C(CC(=O)NCc1ccco1)c1ccco1 (stereo unspecified)	Sm TGR block 22.4µM
Cn1ncc(Cl)c1C(=O)NCc1ccco1	Sm TGR block 17.8µM
O=C(CSc1nnc(CNC(=O)c2cccc(C(F)(F)F)c2)o1)NCc1ccco1	none
CC(C)(C)c1ccc(C(=O)NNc2ncnc3c2cnn3-c2ccccc2)cc1	HCMV inh -73 (no result: Giardia FBPA inh, RE007 growth inh)
COC(=O)CN1C(=O)C2(C(C#N)=C(N)Oc3n[nH]c(-c4cccs4)c32)c2ccccc21 (stereo unspecified)	Giardia FBPA inh inconclusive, Sm TGR block 50µM
Cc1ccc(-c2nn(CC(=O)NCc3ccccc3)c3c2cnc2ccc(F)cc23)cc1C	none (no result: Giardia FBPA inh, RE007 growth inh)
O=C1C(Nc2ccccc2)=C(N2CCCCC2)C(=O)c2ccccc21	HCMV inh -69, Giardia FBPA inh inconclusive, RE007 growth inh inconclusive, Sm TGR block 8.9µM
CCOc1ccc(S(=O)(=O)NCc2ccncc2)cc1	HCMV inh -96
COCCn1c(-c2ccc(C)cc2)nc2c(c(=O)c3ccccc3n2C)c1=O	HCMV inh inconclusive (no result: Giardia FBPA inh, Sm TGR block)
COc1ccc(NC(=O)c2ccc3c(c2)S(=O)(=O)c2ccccc2C3=O)cc1	HCMV inh -62.8 (no result: Giardia FBPA inh, Sm TGR block)
CCCS(=O)(=O)N1CCN(S(=O)(=O)c2ccccc2)CC1	none
O=C(c1ccco1)N1CCN(c2ncnc3c2[nH]c2ccc(Cl)cc23)CC1	Sm TGR block 50.1µM (no result: HCMV inh, FMDV inh, TbPYK inhibitor, RE007 growth inh)
O=C1CCC(C(=O)OCC(=O)c2ccccc2)N1 (stereo unspecified)	none
CCOc1ccccc1-n1c(=S)sc2c(=O)n(-c3ccc(C)cc3)c(=S)[nH]c21	Giardia FBPA inh inconclusive, TbPYK inhibitor inconclusive
COc1cc(C(=O)/C=C/c2cccnc2)c([N+](=O)[O-])cc1OC	HCMV inh -100.1, FMDV inh 14.1µM, Sm TGR block inconclusive (no result: Giardia FBPA inh)
Nc1ncnc2c1ncn2C1CCCO1 (stereo unspecified)	HCMV inh -73.5
CC(C)(C)c1cc(C(=O)NN)n(Cc2ccc(F)cc2)n1	none
COCCN1Cc2cccc(C(=O)Nc3ccc(C)cc3C)c2C1=O	none (no result: Giardia FBPA inh, RE007 growth inh)
COc1ccccc1-n1cnc2cc(C(=O)NCc3ccco3)ccc21	Sm TGR block 39.8µM
O=C(CCC(=O)Nc1ccc(Br)cc1)N/N=C/c1ccccc1O	HCMV inh -66
Cc1ccc(C)c(S(=O)(=O)n2nc(C)c(S(=O)(=O)N3CCCCCC3)c2C)c1	none (no result: Giardia FBPA inh, RE007 growth inh)
O=C(Cn1c(=O)n(CCc2ccccc2)c(=O)c2cccnc21)Nc1ccc(F)cc1	none (no result: Giardia FBPA inh, RE007 growth inh)
O=C(Nc1ccccc1)c1ccc(F)c(S(=O)(=O)N2CCOCC2)c1	none
O=C(C1CCN(S(=O)(=O)c2cccc3nsnc23)CC1)N1CC=C(c2ccccc2)CC1	FMDV inh inconclusive
